# Test results: PubChem BioAssay AID1347081 (National Center for Advancing Translational Sciences (NCATS), 2019)
# Inconclusive results are not listed. The source made the active and inactive calls. Calls follow the shape of the full dose curve.
# Test: qHTS for Inhibitors of the Functional Ribonucleoprotein Complex (vRNP) of Lassa (LASV) Arenavirus: Viability assay - alamar blue signal for LASV Confirmatory Screen
# Settings: LASV vRNP counter-screen cells; series mostly up to 53.9 µM; activity change, negative = decreased viability: at the top concentration
Compound,Potency,"activity change, negative = decreased viability"
Nc1ccc([N+](=O)[O-])cc1O,39.5 µM (active),–
CC1OC(=O)[C@@H](C(C)C)NC(=O)C(C(C)C)OC(=O)[C@H](C(C)C)NC(=O)C(C)OC(=O)[C@@H](C(C)C)NC(=O)C(C(C)C)OC(=O)[C@H](C(C)C)NC(=O)C(C)OC(=O)[C@@H](C(C)C)NC(=O)C(C(C)C)OC(=O)[C@H](C(C)C)NC1=O (stereo not given in full),1.22 µM (active),–
CC(O)(P(=O)(O)O)P(=O)(O)O,–,10.9% (inactive)
CCN(CC)C(=O)N[C@@H]1C=C2c3cccc4[nH]cc(c34)C[C@@H]2N(C)C1,–,2.86% (inactive)
CCCCC/C(C=O)=C\c1ccccc1,–,34% (inactive)
Clc1nccc2c1ccc1ccccc12,–,-23.3% (inactive)
C=C(C)C1Cc2c(ccc3c2OC2COc4cc(OC)c(OC)cc4C2C3=O)O1 (stereo not given),0.0968 µM (active),–
O=C(Nc1ccccc1)Nc1ccc(-c2ccc(C(=O)[C@H]3CCC[C@H]3C(=O)O)cc2)cc1,–,-29.7% (inactive)
O=c1[nH]c2ccccc2n1C1CCN(CCCC(c2ccc(F)cc2)c2ccc(F)cc2)CC1,–,16.9% (inactive)
Cc1cccc(-c2[nH]c(C(C)(C)C)nc2-c2ccc3c(c2)OCO3)n1,4.85 µM (active),–
O=c1ccc2ccc(O)c(O)c2o1,–,-19.2% (inactive)
CCC1OC2(C)C(O)C(/C=C/C=C/C=C/c3oc(=O)cc(OC)c3C)OC1(C)C2OC(C)=O (stereo not given),0.109 µM (active),–
Cc1ccc2c(c1)C1CN(C)CCC1N2 (stereo not given),–,-11.9% [at 19.4 µM] (inactive)
Cc1cc2c(C(C)C)c(O)c(O)c(C=O)c2c(O)c1-c1c(C)cc2c(C(C)C)c(O)c(O)c(C=O)c2c1O,21.7 µM (active),–
O=C1c2ccccc2-n2c1nc1ccccc1c2=O,3.85 µM (active),–
